# Compound activity: PubChem, several laboratories
# A selection: hits, their analogues and other compounds. The true share with any hit is near 3.7%.
# CHT PAM – allosteric activators of human choline transporter CHT. CHT-expressing cells, membrane potential dye, choline EC20; hits give high values; LV-AA mutant CHT in HEK293 cells. 310,000 tested, 0.49% active. Q9GZV3. B-score at 10 µM;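 active means initial fluorescence not abnormally high and integrated response B-score, plate-corrected, over 3 SD above library mean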
# GPR7 antag – human neuropeptides B/W receptor 1 antagonism | inhibition, % at 4.4 µM | GPR7-expressing cells, fluorescence antagonist assay | AID 1861 | P48145 | 290,000 tested, 1.1% active; in the data active means inhibition above about 16%, passing the limit was not always enough;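 further: cells stimulated with the agonist NPW; 0% = agonist with vehicle and 100% = vehicle without agonist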
# Target sequence (P48145 whole entry, looked up): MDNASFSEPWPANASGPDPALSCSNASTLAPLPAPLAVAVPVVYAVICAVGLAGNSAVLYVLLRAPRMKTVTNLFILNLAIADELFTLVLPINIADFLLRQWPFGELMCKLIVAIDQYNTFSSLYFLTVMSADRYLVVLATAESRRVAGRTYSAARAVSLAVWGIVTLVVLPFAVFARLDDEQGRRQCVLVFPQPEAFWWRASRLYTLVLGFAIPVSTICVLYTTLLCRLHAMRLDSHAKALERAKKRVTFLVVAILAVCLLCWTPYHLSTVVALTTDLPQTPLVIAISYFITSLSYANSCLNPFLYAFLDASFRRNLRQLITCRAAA
# ANO1 block – blocks the mouse calcium-activated chloride channel TMEM16A; Q8BHY3; HEK293 TMEM16A/YFP iodide influx fluorescence, ionomycin; normalized B-score (activity score, 25-100; higher = stronger inhibition) at 10 µM; 310,000 tested, 1.2% active;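 active means ratio plate-corrected score three or more library SD toward inhibition, starting fluorescence score within five deviations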;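 further: score derived from kinetic fluorescence span divided by baseline fluorescence per well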
# TMEM16A act – activates or potentiates the mouse TMEM16A chloride channel | HEK293 TMEM16A/YFP-H148Q/I152L, iodide quench fluorescence; hits give low values | B-score at 10 µM | 340,000 tested, 0.3% active;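 active means fluorescence-ratio B-score plate-corrected deviation score at least 3 library SD below zero, with starting fluorescence score within 5 deviations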;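 further: channel opened by trigger with iodide after compound preincubation; score built on the fluorescence ratio of max minus min over baseline; more negative score means more quench and so TMEM16A activation or potentiation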
# CHT inh – inhibits the human high affinity choline transporter. Q9GZV3. CHT-expressing cells, membrane potential dye, choline response; hits give low values. B-score at 10 µM. 310,000 tested, 0.86% active;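 active means B-score over 3 SD under the library average, and starting fluorescence ratio not unusually high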;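 further: choline stimulus applied at its EC90 after an EC20 pre-addition; B-score computed on integrated fluorescence ratio after choline addition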
# Kir21 inh – blocks the mouse Kir2.1 inward-rectifier potassium channel | P35561 | HEK293-Kir2.1, FluxOR thallium flux fluorescence; hits give low values | B-score at 10 µM | 310,000 tested, 0.85% active | AID 1672;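 active means fluorescence ratio B-score at or below minus 3 SD of library scores, with starting-brightness B-score within 2 SD, cut at about -4.2 in these data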;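 further: channel flux triggered by added potassium and thallium sulfate stimulus; B-score of peak minus minimum fluorescence over baseline after thallium stimulus; more negative B-score means stronger Kir2.1 block with less thallium influx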
# CHT block conf – confirmation of human choline transporter CHT inhibitors. shares compounds with CHT inh. CHT-expressing cells, choline membrane potential dye; LV-to-AA substituted CHT, HEK293 cells. CHT activity remaining % of control (hits give low values), % at 10 µM. 2,400 tested, 70% active. AID 493221;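 active means choline transporter activity left, mean of duplicates at 10 µM, below buffer-only control mean minus 3 SD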;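 further: depolarization triggered by choline at its EC90 following an EC20 pre-addition; 0% = hemicholinium-3 full block and 100% = buffer-only control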
# HEK293 CHT ctr – counter-screen for CHT inhibitors: effect in parental HEK293 cells. shares compounds with CHT inh. membrane potential dye, choline response; active = decrease or increase beyond buffer ±3SD. membrane potential ratio readout (active if shifted either direction beyond buffer ±3SD; no single direction) at 10 µM. 2,400 tested, 4% active;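 further: parental cells lack the transporter so any hit is non-specific; ratio is peak minus trough fluorescence over baseline after EC90 choline challenge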
# * marks the source's active call; other numbers are inactive results; i = inactive; nt = no result shown.
SMILES,CHT PAM,GPR7 antag,ANO1 block,TMEM16A act,CHT inh,Kir21 inh,CHT block conf,HEK293 CHT ctr
CCCCn1c(N)c(N(CCC(C)C)C(=O)COC(=O)Cc2ccc(Cl)cc2)c(=O)[nH]c1=O,nt,nt,nt,i,nt,nt,nt,nt
CCOC(=O)c1cnc2c(Cl)cc(Cl)cc2c1NCCOCCO,i,-6,i,i,-10*,1.2,34%*,i
CCCN(C(=O)COC(=O)c1[nH]c(C)c(C(=O)OC)c1C)c1c(N)n(Cc2ccccc2)c(=O)[nH]c1=O,i,nt,i,i,i,0.54,nt,nt
O=C(CSc1nc(C(F)(F)F)cc(=O)[nH]1)Nc1cccc2ccccc12,i,nt,i,i,-5.4*,-0.18,40%*,i
Cc1cc(C(=O)COc2ccc(F)cc2Br)c(C)n1C1CC1,nt,nt,nt,i,nt,nt,nt,nt
CCOC(=O)c1oc2nc(CC(C)C)c3c(c2c1N)CCCC3,i,-1,i,i,-11*,0.86,13%*,i
CCCC(=O)NC(=S)Nc1cccc(NC(=O)c2ccccc2Cl)c1,i,-3,i,i,-12*,0.44,14%*,i
CCc1cccc(C)c1NC(=O)CN1CCN(S(=O)(=O)c2ccc(C(C)(C)C)cc2)CC1,i,nt,i,i,i,-0.06,nt,nt
O=S(=O)(NCc1csc(-c2cccs2)n1)c1cccc(C(F)(F)F)c1,i,-11,i,i,-5.5*,-11*,54%*,i
COc1ccc(-c2nc3ccc(C(=O)NCCCN4CCOCC4)cc3nc2-c2ccc(OC)cc2)cc1,i,3,i,i,-5.1*,1.2,53%*,i
Cc1ccc(C)c(OCCCCN2CCCCC2)c1,i,6,i,i,i,2.1,nt,nt
CCCCn1c(N)c(N(CC(C)C)C(=O)COc2cc(C)ccc2Cl)c(=O)[nH]c1=O,nt,nt,nt,i,nt,nt,nt,nt
Cn1c(-c2ccccc2)cnc1NCc1ccccc1,i,-13,i,i,-7.2*,-0.05,46%*,i
COC(=O)c1cccc(NC(=O)c2ccc(S(=O)(=O)N3CCN(C)CC3)cc2)c1,i,-14,i,i,-5.1*,0.69,33%*,i
Cc1cc(SCC(=O)Nc2cccc(S(=O)(=O)NC3=NCCCCC3)c2)c(C)cc1Br,i,-12,i,i,-5*,-1.1,i,i
CCOC(=O)N1CCC(Nc2ncnc3c2cnn3-c2ccc(C)cc2C)CC1,i,4,i,i,-6.9*,0.01,i,i
Cc1cc(C)c(Cn2c3ccccc3c3cnn(CC(=O)NCCN4CCOCC4)c(=O)c32)c(C)c1,i,-1,i,i,-12*,0.85,15%*,i
CN(C)S(=O)(=O)c1cccc(C(=O)OCC(=O)NC2CCCc3ccccc32)c1 (stereo not given),i,0,i,i,i,1.6,nt,nt
CCCCC(NC(=O)Cc1c(C)c2cc3c(-c4ccccc4)coc3c(C)c2oc1=O)C(=O)O (stereo not given),i,-7,i,i,i,3.5,nt,nt
N#Cc1c(NCCN)nc(-c2ccccc2)c2c1CCCC2,i,-6,i,i,-6.3*,-6*,40%*,i
CN(C(=O)COC(=O)CNC(=O)c1ccccc1F)C1CCCCC1,i,nt,i,i,i,-1.6,nt,nt
CCC(Sc1nnc(-c2ccc(C)c(Cl)c2)n1CC)C(=O)Nc1nccs1 (stereo not given),i,16,i,i,-5.9*,nt,50%*,i
CC1(C)CC(NC(=O)COc2cc3oc(=O)c4c(c3cc2Cl)CCC4)CC(C)(C)N1,i,-5,i,i,i,-1.8,nt,nt
O=C(N/N=C\c1cn[nH]c1-c1ccccc1)c1ccc([N+](=O)[O-])cc1,i,7,i,i,i,-1.6,nt,nt
O=C(N/N=C/c1cccnc1)c1ccc(CN2c3cccc4cccc(c34)S2(=O)=O)cc1,i,-4,i,i,-5*,0.62,i,i
SMILES,CHT PAM,GPR7 antag,ANO1 block,TMEM16A act,CHT inh,Kir21 inh,CHT block conf,HEK293 CHT ctr
Cc1ccc(C2=NOC(=O)/C2=C\c2ccccc2)cc1,i,nt,i,i,i,0.1,nt,nt
Cc1ccc(NC(=O)c2ccc3c(c2)C(=O)N(CC2CCCO2)C3=O)cc1C (stereo not given),i,7,i,i,i,-0.81,nt,nt
Cc1ccccc1S(=O)(=O)Nc1nc2ccccc2nc1NCCO,i,5,i,i,i,0.1,nt,nt
Cn1c(-c2ccc(F)c(F)c2)cc2onc(-c3ccccc3)c2c1=O,i,nt,i,i,i,nt,nt,nt
CCCN(CC(=O)Nc1cc(Cl)ccc1Cl)C(=O)c1ccccc1SCC(=O)N1CCCC1,i,nt,i,i,i,-0.03,nt,nt
O=C(CSCc1cnn(-c2ccccc2)c1-n1cccc1)NCc1cccs1,i,-9,i,i,-6.5*,-6.3*,i,i
CC(=O)Nc1nc(-c2cc([N+](=O)[O-])cs2)cs1,i,0,i,i,i,-0.51,nt,nt
CCCCC(Br)C(=O)Nc1ccc(S(=O)(=O)Nc2cc(C)nc(C)n2)cc1 (stereo not given),i,-7,i,i,-5.8*,0.69,15%*,i
CCOC(=O)c1c(CSc2cccs2)n(C)c2cc(Br)c(O)c(CN(C)C)c12,i,7,i,i,i,-3.4,nt,nt
O=C(O)/C=C(/c1ccccc1)C(F)(F)F,nt,nt,nt,i,nt,nt,nt,nt
O=C(COC(=O)CCC(=O)c1cccs1)Nc1cccc(F)c1,nt,nt,nt,i,nt,nt,nt,nt
O=C(C[n+]1cc(Br)cc2ccccc21)c1ccc(Cl)cc1,i,3,i,i,-6.9*,-0.32,32%*,i
CCn1ncc(Br)c1C(=O)NC(C)c1ccccc1 (stereo not given),i,2,i,i,-5.8*,0.15,i,i
COc1cc(C(=O)OCC2CC(c3ccccc3)=NO2)cc(OC)c1OC (stereo not given),i,-14,i,i,i,-1.3,i,i
O=C1N=C(C=c2ccc(=Cc3[nH]c(=O)[nH]c3O)cc2)C(=O)N1,i,-14,i,nt,i,0.33,nt,nt
COc1ccc(N(C(=O)c2ccco2)C(C(=O)NC2CCCC2)c2ccc(N3CCOCC3)cc2)c(OC)c1 (stereo not given),i,-1,i,i,i,-0.71,nt,nt
CC(=O)Nc1c2c3c(cccc3n(C)c1=O)C(=O)c1ccccc1-2,i,-1,i,i,-5.9*,0.42,45%*,2.4*
